We go through 35 compounds from PubChem BioAssay.

Calls of active or inactive are those of the source.

A short description of one assay: plasmodial surface anion channel blockers, osmotic lysis – cell-based, P. falciparum Indochina, OD700, 18 h, primary screen (AID 1157). To be noted: P. falciparum Indochina infected erythrocytes, osmotic lysis OD700, 18 h; higher = more signal, called active from +8 up or from −8 down.
Regarding `COc1ccc(CCNC(=O)[C@@]2(Sc3ccc(C)cc3)CC(=O)N(Cc3cc(C(F)(F)F)cc(C(F)(F)F)c3)[C@@H]2c2ccc(CO)cc2I)cc1`, the z-score was 0.132 (inactive).
Same read-out and setting: then `CN(C)CCCNC(=O)[C@@H]1c2ccccc2C(=O)N(Cc2ccc(OC(F)(F)F)cc2)[C@H]1c1ccc(CO)cc1`, with 0.891 (inactive); and `COCCCNC(=O)[C@@]1(Sc2ccc(C)cc2)CC(=O)N(C2Cc3ccccc3C2)[C@@H]1c1ccc(CO)cc1I`, with -0.0133 (inactive).
For the compound `CCCCC(CC)C(O)C1C=CC2C(=O)N(c3ccccc3)C(=O)C2N1Nc1ccc([N+](=O)[O-])cc1` (stereo unspecified), the z-score was 0.487 (inactive).
The same measure, in the same setting: then `CC(C)C(=C=CC[C@@H](O)c1ccccc1OCCO)C[C@@H](O)COCc1ccccc1`, with -0.119 (inactive); and `C[C@H]1C2=C3C(CC[C@H]4C(OCc5ccc(F)cc5C(F)(F)F)OC[C@](C)([C@@H]34)N(C(=O)OC(C)(C)C)C2)C2COC(=O)OCC21` (stereo partly specified), with 1.11 (inactive); and `CCOC(=CC(=O)OC)CC(O)c1cccc(Cl)c1` (stereo unspecified), with -1.72 (inactive).
The same measure, in the same setting: then `COc1cc(OC)c(C(O)C2C=CC3C(=O)N(c4ccccc4)C(=O)C3N2Nc2ccc(C#N)cc2)cc1Br` (stereo unspecified), with 1.76 (inactive); and `CN(C)CCCNC(=O)[C@@H]1c2ccccc2C(=O)N(CC23CC4CC(CC(C4)C2)C3)[C@H]1c1ccc(CO)cc1`, with 1.09 (inactive).
For the compound `COc1cc2c(cc1OC)CN(C(=O)[C@H]1[C@@H]3C(=O)O[C@@H](c4ccccc4)[C@@H](c4ccccc4)N3[C@@H](c3ccc(OCCO)cc3)[C@]13C(=O)Nc1ccc(C#CCCO)cc13)CC2`, the z-score is 0.802 (inactive).
Consider `COCCOC(=O)N1C(=O)[C@@]2(c3cc(C#CC4=CCCCC4)ccc31)[C@H](c1ccccc1OCCO)N1[C@H](c3ccccc3)[C@H](c3ccccc3)OC(=O)[C@H]1[C@@H]2C(=O)N1CCc2cc(OC)c(OC)cc2C1`, for which the z-score was 1.02 (inactive).

The next assay is described as follows: S6 kinase pathway phospho-S6 level changes – cell-based, A549, cytoblot, luminescence, serum-stimulated, primary screen (AID 1158).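 Further: serum-stimulated A549 lung adenocarcinoma cells; signal is phosphorylated S6 detected by cytoblot immunostaining with HRP secondary.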 To be noted: 5 h, higher = more signal.
On to `C=CC[C@@]12N=C(c3ccc(OCCCO)cc3)O[C@@H]1c1ccccc1N(CCS(=O)(=O)c1ccccc1)C2=O`, for which the z-score was determined as 0.766.
Still for that read-out and setting: then `CN(C)CCCNC(=O)[C@@]1(C)c2ccccc2C(=O)N(Cc2cc(C(F)(F)F)cc(C(F)(F)F)c2)[C@H]1c1ccc(CO)cc1`, with 0.16.
Still for that read-out and setting: then `CC(C)NC(=O)[C@@]1(C)c2ccccc2C(=O)N(C(C)C)[C@H]1c1ccc(CO)cc1`, with 0.0605.
Same read-out and setting: then `O=C(N1CCCCC1)[C@@]1(Cc2ccccc2)COC(c2ccc(OCCCO)cc2)=N1`, with -0.666.
In turn, `O=C1C[C@@](C(=O)NCC(F)(F)F)(c2ccc([N+](=O)[O-])cc2)[C@@H](c2ccc(CO)cc2)N1C1CCCCC1` returned a z-score of -0.429.
Same read-out and setting: with `O=C1c2ccccc2[C@](Cc2ccccc2I)(C(=O)NCc2ccccc2)[C@H](c2ccc(CO)cc2)N1C1CCCCC1` the figure was 3.43; with `C=CC[C@@]1(C(=O)N2CCCCC2)N=C(c2ccc(OCCCO)cc2)O[C@@H]1c1ccccc1`, -0.499.
Same read-out and setting: with `C=CCOC(=O)[C@@H]1[C@H]2C(=O)O[C@H](c3ccccc3)[C@H](c3ccccc3)N2[C@H](c2ccc(OCCOC(=O)[C@H]3C[C@H]4C(=O)N[C@@H](CCCC[N+](C)(C)C)C(=O)N4[C@H]3c3ccc(O)cc3)cc2)[C@@]12C(=O)Nc1ccc(I)cc12` the figure was -0.281; with `C[C@H]1ON(c2ccc(C(=O)OC(C)(C)C)cc2)[C@@H](c2ccc(O)cc2)[C@@H]1C(=O)N1C(=O)OC[C@@H]1c1ccccc1`, 0.433.
Same read-out and setting: with `Cc1c(NC(=O)/C(C#N)=C/C=C/c2ccccc2[N+](=O)[O-])c(=O)n(-c2ccccc2)n1C` the figure was -0.243; with `CC(C)(C)OC(=O)CC[C@]1(C(=O)NCCN2CCOCC2)N=C(c2ccc(OCCCO)cc2)O[C@H]1c1ccccc1N=[N+]=[N-]`, -0.136; with `CCOC(=O)[C@H]1C/C=C/C[C@H](C(=O)OCC)C(=O)O[C@H]2[C@@H](OC)O[C@H](CO)[C@@H](OC(=O)Nc3ccc(OC)cc3)[C@@H]2OC1=O`, -0.0056.
For the compound `O=C1NC(=O)C2C1C=CC(C(O)c1c(F)cccc1Cl)N2Nc1ccccn1` (stereo unspecified), the z-score was -1.1.
Still for that read-out and setting: then `COc1ccc([Si](C)(C)[C@@H]2[C@@H](CCO)O[C@]3(C(=O)N(Cc4cccc(N5C(=O)c6ccccc6Oc6ccccc65)c4)c4ccccc43)[C@H]2C)cc1`, with 0.243.
`Cc1ccc(S[C@]2(C(=O)NCc3ccccc3)CC(=O)N(C(C)C)[C@@H]2c2ccc(CO)cc2I)cc1` returned a z-score of 0.0741.
Same read-out and setting: with `CC(C)CCC[C@@H](C)[C@H]1CC[C@@]2(C)C3=C(CC[C@]12C)[C@@]1(C)CC[C@H](OC(=O)c2ccc(Br)cc2)C(C)(C)C1CC3` (stereo partly specified) the figure was 1.62.
Still for that read-out and setting: with `NC(=O)N1C(=O)C2C(C1=O)C1C=C(c3ccc(CO)cc3)C2C(C2CC2)N1Cc1sc2ccccc2c1Cl` (stereo unspecified) the figure was -0.436; with `C=CCN1C(=O)[C@@]2(O[C@@H](CCn3cc([C@H](O)c4ccccc4)nn3)[C@H]([Si](C)(C)c3ccc(OC)cc3)[C@H]2C)c2ccccc21`, 0.32; with `CC1CC/C=C\[C@H]2OC34C=CCN(CCN5CCOCC5)C(=O)[C@H]3N(CCO)C(=O)[C@@H]4C2C(=O)O1` (stereo partly specified), -0.0354.
Still for that read-out and setting: then `C=CCOC(=O)[C@H]1[C@@H]2C(=O)O[C@@H](c3ccccc3)[C@@H](c3ccccc3)N2[C@@H](c2ccc(OCCOC(=O)[C@H]3C[C@H]4C(=O)N[C@@H](Cc5ccccc5)C(=O)N4[C@H]3c3ccc(O)cc3)cc2)[C@]12C(=O)Nc1ccc(I)cc12`, with -0.481.
Compound `COc1ccc(C#Cc2ccc3c(c2)[C@]2(C(=O)N3)[C@H](C(=O)N3CCc4cc(OC)c(OC)cc4C3)[C@H]3C(=O)O[C@H](c4ccccc4)[C@H](c4ccccc4)N3[C@@H]2c2ccc(O)cc2)cc1` yielded a z-score of -0.203.
On the same count and under the same terms, with `O=C1O[C@@H](c2ccccc2)[C@@H](c2ccccc2)N2[C@@H](c3ccccc3OCCO)[C@]3(C(=O)Nc4ccccc43)[C@@H](C(=O)NC[C@H](O)c3ccccc3)[C@H]12` the figure was -0.589; with `C[C@]1(C(=O)NC2CC2)c2ccccc2C(=O)N(Cc2ccc(OC(F)(F)F)cc2)[C@H]1c1ccc(CO)cc1`, -0.111; with `NC(=O)NCC#Cc1ccc2c(c1)[C@]1(C(=O)N2)[C@H](C(=O)Nc2nc3ccccc3s2)[C@H]2C(=O)O[C@H](c3ccccc3)[C@H](c3ccccc3)N2[C@@H]1c1ccc(O)cc1`, -0.0609.
In turn, `COc1ccc(CCNC(=O)[C@@]2(Sc3ccc(C)cc3)CC(=O)N(Cc3cc(C(F)(F)F)cc(C(F)(F)F)c3)[C@@H]2c2ccc(CO)cc2I)cc1` had a z-score of 0.179.
`CN(C)CCCNC(=O)[C@@H]1c2ccccc2C(=O)N(Cc2ccc(OC(F)(F)F)cc2)[C@H]1c1ccc(CO)cc1` displayed a z-score of 0.0342.
The same measure, in the same setting: then `COCCCNC(=O)[C@@]1(Sc2ccc(C)cc2)CC(=O)N(C2Cc3ccccc3C2)[C@@H]1c1ccc(CO)cc1I`, with 0.224; and `CCCCC(CC)C(O)C1C=CC2C(=O)N(c3ccccc3)C(=O)C2N1Nc1ccc([N+](=O)[O-])cc1` (stereo unspecified), with -0.429.
The same measure, in the same setting: with `CC(C)C(=C=CC[C@@H](O)c1ccccc1OCCO)C[C@@H](O)COCc1ccccc1` the figure was 0.86; with `C[C@H]1C2=C3C(CC[C@H]4C(OCc5ccc(F)cc5C(F)(F)F)OC[C@](C)([C@@H]34)N(C(=O)OC(C)(C)C)C2)C2COC(=O)OCC21` (stereo partly specified), -0.139; with `CCOC(=CC(=O)OC)CC(O)c1cccc(Cl)c1` (stereo unspecified), 0.979.
Same read-out and setting: with `COc1cc(OC)c(C(O)C2C=CC3C(=O)N(c4ccccc4)C(=O)C3N2Nc2ccc(C#N)cc2)cc1Br` (stereo unspecified) the figure was -0.962.
In turn, `CN(C)CCCNC(=O)[C@@H]1c2ccccc2C(=O)N(CC23CC4CC(CC(C4)C2)C3)[C@H]1c1ccc(CO)cc1` had a z-score of -0.245.
Same read-out and setting: with `COc1cc2c(cc1OC)CN(C(=O)[C@H]1[C@@H]3C(=O)O[C@@H](c4ccccc4)[C@@H](c4ccccc4)N3[C@@H](c3ccc(OCCO)cc3)[C@]13C(=O)Nc1ccc(C#CCCO)cc13)CC2` the figure was 0.142.
`COCCOC(=O)N1C(=O)[C@@]2(c3cc(C#CC4=CCCCC4)ccc31)[C@H](c1ccccc1OCCO)N1[C@H](c3ccccc3)[C@H](c3ccccc3)OC(=O)[C@H]1[C@@H]2C(=O)N1CCc2cc(OC)c(OC)cc2C1` showed a z-score of 0.128.
